Reference: the supplement of paper PMC10981050
Values joined by “and” are separate entries in the source; they are usually repeats but may differ in a detail not shown here. Identical values can stand only once. Counter-ions that a name gives are not always drawn.

Tests used:
Assay in all cases: cell viability relative to vehicle control; higher = less cytotoxic
Details in all cases: 10 µM
[1] = system: K562
Outline: (§1)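 Each screen used CRISPR-edited mutant and wild-type clones from four leukaemia lines. Compounds were acoustically dispensed at a single 10 µM dose, and CellTiter-Glo luminescence was read after 48 h with the supernatant first removed. Viability was analysed in Genedata Screener and given as percent of the on-plate vehicle control.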

[2] = system: MARIMO
Outline: as §1

[3] = system: MOLM14
Outline: as §1

[4] = system: OCI-AML2
Outline: as §1

| SMILES | cell viability ([1]; SRSF2 genotype: SRSF2 P95H/wt) | cell viability ([1]; SRSF2 genotype: SRSF2 wt/wt) [%] | cell viability ([2]; SRSF2 genotype: SRSF2 P95H/wt) [%] | cell viability ([2]; SRSF2 genotype: SRSF2 wt/wt) [%] | cell viability ([3]; SRSF2 genotype: SRSF2 P95H/wt) [%] | cell viability ([3]; SRSF2 genotype: SRSF2 wt/wt) [%] | cell viability ([4]; SRSF2 genotype: P95H/wt) [%] | cell viability ([4]; SRSF2 genotype: wt/wt) [%] |
| --- | --- | --- | --- | --- | --- | --- | --- | --- |
| CS(=O)(=O)c1ccc(C2=C(c3ccccc3)C(=O)OC2)cc1 [Rofecoxib (Vioxx)] | 98.7% and 95.2% | 93.5 | 98.6 | 104 | 94.7 | 101 | 87.8 | 98.8 |
| CCCOc1ccc2[nH]c(NC(=O)OC)nc2c1 [Oxibendazole] | 15.3% and 34.8% | 28 | 6.59 | 7.72 | 10.9 | 3.24 | 4.68 | 8.07 |
| C=CCc1cccc(/C=N/NC(=O)CN2CCN(Cc3ccccc3)CC2)c1O | 70.5% and 67% | 65.4 | 25.7 | 31.6 | 12.3 | 8.85 | 19.2 | 19.7 |
| CC(O)c1cc(C(=O)N[C@@H](C)Cn2ccc(-c3ccc(C#N)c(Cl)c3)n2)n[nH]1 (some centres not stated) | 87.9% and 91.4% | 93.3 | 90.6 | 93.5 | 98.8 | 98 | 91.4 | 102 |
| CN(C)C(=O)C(CCN1CCC(O)(c2ccc(Cl)cc2)CC1)(c1ccccc1)c1ccccc1 [Loperamide hydrochloride] | 45.5% and 54.9% | 49.4 | 55.5 | 61.6 | 58.5 | 59.7 | 44.2 | 54.9 |
| C=CC(=O)Nc1cccc(Oc2nc(Nc3ccc(N4CCN(C)CC4)cc3)nc3ccsc23)c1 | 16.7% and 14.4% | 49.6 | 31.2 | 43.4 | 0.27 | 0.47 | 0.27 | 0.68 |
| c1ccc(-c2[nH]ncc2-c2ccnc3ccccc23)nc1 | 105% and 109% | 105 | 107 | 106 | 109 | 104 | 112 | 105 |
| CCCCC(CC)COC(=O)C(C#N)=C(c1ccccc1)c1ccccc1 (configuration not stated) [Octocrylene] | 94.2% and 88.6% | 97.5 | 95.1 | 107 | 95.1 | 98.5 | 98.4 | 99.9 |
| C=C1CCC2C(C)(COC(=O)CCC(=O)O)C(OC(=O)CCC(=O)O)CCC2(C)C1C=CC1=CCOC1=O (configuration not stated) [Dehydroandrographolide Succinate] | 114% and 108% | 111 | 101 | 101 | 109 | 107 | 106 | 105 |
| CC(=O)OCC(=O)NCCCOc1cccc(CN2CCCCC2)c1 [Roxatidine acetate HCl] | 102% and 97.3% | 96.1 | 93.7 | 103 | 101 | 101 | 92 | 94.8 |
| Cc1c(Cn2c(C)nc3c(C(=O)O)cc(N4CCOCC4)cc32)cccc1C(F)(F)F | 104% and 97.4% | 108 | 105 | 105 | 83.2 | 89.7 | 92.7 | 95.2 |
| O=C(NNc1ccccc1)c1ccncc1 | 82.8% and 97.5% | 77.1 | 91.1 | 101 | 93.5 | 89.5 | 92.7 | 97.9 |
| CN1C(CCl)Nc2cc(Cl)c(S(N)(=O)=O)cc2S1(=O)=O (configuration not stated) [Methyclothiazide] | 92.4% and 91.5% | 98.4 | 96.5 | 100 | 90 | 97.4 | 96.3 | 99 |
| OC[C@H]1O[C@@H](c2ccc(Cl)c(Cc3ccc(O[C@H]4CCOC4)cc3)c2)[C@H](O)[C@@H](O)[C@@H]1O | 89.6% and 87.1% | 94.4 | 89.4 | 102 | 94.3 | 93.8 | 93.1 | 105 |
| Cc1nc(-c2ccc(OCC(C)C)c(C#N)c2)sc1C(=O)O [Febuxostat (Uloric)] | 93.4% and 98.2% | 100 | 102 | 111 | 107 | 105 | 119 | 123 |
| O=C(c1ccccc1)c1ccc2nc(NC(=O)c3csc(C4CCN(c5ncnc6ccsc56)CC4)n3)[nH]c2c1 | 45.4% and 37.5% | 39.3 | 41.3 | 37.5 | 34.2 | 26.5 | 26.2 | 25 |
| O=C(Nc1ccc(O)cc1)c1ccccc1O [Osalmid] | 98.1% and 108% | 98.3 | 93 | 95.8 | 107 | 109 | 99 | 87.3 |
| O=C(/C=C/C=C/c1ccc2c(c1)OCO2)N1CCCCC1 [Piperine (1-Piperoylpiperidine)] | 105% and 94.8% | 89.7 | 92.7 | 100 | 106 | 100 | 85.6 | 97.3 |
| O=C1CCCC(=O)C1C(=O)c1ccc(C(F)(F)F)cc1[N+](=O)[O-] [Nitisinone] | 105% | 108 | 103 | 109 | 104 | 108 | 110 | 111 |
| CCn1c(C(=O)N(C2CC2)C2CC2)cc2c3c(ncn3C)c(Nc3cc(C)n(C)n3)nc21 | 103% | 108 | 108 | 102 | 41.6 | 38.5 | 43 | 57.1 |

| SMILES | cell viability ([1]; SRSF2 genotype: SRSF2 P95H/wt) | cell viability ([1]; SRSF2 genotype: SRSF2 wt/wt) [%] | cell viability ([2]; SRSF2 genotype: SRSF2 P95H/wt) [%] | cell viability ([2]; SRSF2 genotype: SRSF2 wt/wt) [%] | cell viability ([3]; SRSF2 genotype: SRSF2 P95H/wt) [%] | cell viability ([3]; SRSF2 genotype: SRSF2 wt/wt) [%] | cell viability ([4]; SRSF2 genotype: P95H/wt) [%] | cell viability ([4]; SRSF2 genotype: wt/wt) [%] |
| --- | --- | --- | --- | --- | --- | --- | --- | --- |
| COc1cc(-c2ncn(/C=C\C(=O)OC(C)C)n2)cc(C(F)(F)F)c1 | 5.77% and 12.8% | 10.7 | 19.1 | 20.6 | 2.46 | 0.92 | 4.82 | 9.13 |
| Cc1cc(NC(=O)c2cccc(NC(=O)/C=C/CN(C)C)c2)ccc1Nc1nccc(-c2cccnc2)n1 | 59.8% and 60.8% | 65.5 | 53.1 | 50.7 | 6.36 | 6.17 | 17.2 | 26.6 |
| C[C@@H]1CC(=O)Nc2cccc(-c3ccc4c(c3)c(-c3cnn(C)c3)nn4C)c2N1 | 80.2% and 77.7% | 81.6 | 55.1 | 49.1 | 32.5 | 35.8 | 32.6 | 47.2 |
| CC1(C)CCC2(C(=O)O)C(O)CC3(C)C(=CCC4C5(C)CC(O)C(O)C(C)(CO)C5CCC43C)C2C1 (configuration not stated) [Polygalacic acid] | 103% and 102% | 103 | 101 | 98.5 | 109 | 100 | 104 | 94.9 |
| O[C@H]1[C@H]2c3cc4c(cc3CN3CCC(=C[C@@H]1O)[C@H]23)OCO4 [Lycorine] | 18.3% and 25.2% | 27.9 | 23 | 20.6 | 18.2 | 7.75 | 0.46 | 1.41 |
| CC(C)C[C@H](NP(=O)(O)O[C@@H]1O[C@@H](C)[C@H](O)[C@@H](O)[C@H]1O)C(=O)N[C@@H](Cc1c[nH]c2ccccc12)C(=O)O [Phosphoramidon Disodium Salt] | 104% and 101% | 92.3 | 101 | 106 | 95.5 | 104 | 98.6 | 96.9 |
| COc1c(O)c(C)cc2c1C(=O)c1c(O)cccc1C2=O [Obtusifolin] | 103% and 105% | 107 | 109 | 105 | 111 | 105 | 98.6 | 92.6 |
| C=C1[C@H](CO)[C@@H](O)C[C@@H]1n1cnc2c(=O)[nH]c(N)nc21 [Entecavir] | 109% and 104% | 103 | 94.8 | 101 | 101 | 106 | 79.5 | 93.7 |
| COc1cc2c(=O)c(-c3ccc(O)cc3)coc2cc1O[C@@H]1O[C@H](CO)[C@@H](O)[C@H](O)[C@H]1O [Glycitin] | 98% and 97.4% | 101 | 95.2 | 103 | 97.1 | 103 | 89.3 | 87 |
| CNC(=O)c1cc(Oc2ccc(NC(=O)Nc3ccc(Cl)c(C(F)(F)F)c3)cc2)ccn1 [Sorafenib Tosylate] | 7.11% and 11.7% | 11.8 | 35.8 | 29.3 | 9.9 | 11.5 | 9.8 | 11.3 |
| Cc1ccn[nH]1 [3-Methylpyrazole] | 112% and 104% | 103 | 107 | 110 | 99.3 | 105 | 95.4 | 106 |
| COc1cc2c(cc1Cc1cccc(Cl)c1F)c(=O)c(C(=O)O)cn2[C@H](CO)C(C)C [Elvitegravir (GS-9137)] | 52% and 50.4% | 45.1 | 40.2 | 39.1 | 57.3 | 35 | 12.9 | 15.9 |
| CC1=C[C@]2(O)O[C@@]3(CC2=C(C)C)[C@@H](C)CC[C@@H]13 [Curcumenol] | 106% and 103% | 99.5 | 96.5 | 109 | 102 | 99 | 88.6 | 99 |
| CCCNC(C)C(=O)Nc1c(C)csc1C(=O)OC (configuration not stated) [Articaine HCl] | 107% and 117% | 114 | 107 | 106 | 106 | 107 | 116 | 99.9 |
| CC(C)c1cc(-c2ccc(F)c3ccccc23)nc(N)n1 | 95.5% and 96.7% | 94.9 | 89.5 | 98.3 | 93.1 | 97.9 | 89.7 | 101 |
| CCCCCCCCCCCCCCCC(=O)N[C@@H](CCSC)C(=O)NCC(=O)N[C@@H](Cc1ccc(O)cc1)C(=O)N[C@@H](CCC(N)=O)C(=O)N[C@@H](CCCCN)C(=O)N[C@@H](CCCCN)C(=O)N[C@@H](CC(C)C)C(=O)N[C@@H](CCCNC(=N)N)C(=O)N[C@@H](CO)C(=O)N[C@@H](CCSC)C(=O)N[C@H](C(=O)N[C@@H](CC(=O)O)C(=O)N[C@@H](CCCCN)C(=O)N[C@@H](Cc1ccc(O)cc1)C(=O)N[C@@H](CCCNC(=N)N)C(=O)N[C@@H](CC(C)C)C(=O)O)[C@@H](C)O | 90.8% and 92.9% | 90 | 76.6 | 82.2 | 58.6 | 72.7 | 75.1 | 94.9 |
| CCS(=O)(=O)Nc1ccc2[nH]c(O)c(C(=Nc3ccc(CN4CCCCC4)cc3)c3ccccc3)c2c1 [Hesperadin] | 19.5% and 24% | 15.9 | 5.46 | 9.42 | 0.94 | 0.3 | 5.95 | 9.44 |
| C=C(C)[C@@H]1CC[C@]2(C(=O)O)CC[C@]3(C)[C@H](CC[C@@H]4[C@@]5(C)CC[C@H](O)C(C)(C)[C@@H]5CC[C@]43C)[C@@H]12 [Betulinic acid] | 72% and 77.2% | 80.1 | 82.3 | 51.4 | 86.7 | 89.3 | 61.9 | 65 |
| COc1cc2c(Oc3ccc4[nH]c(C)cc4c3F)ncnc2cc1OCCCN1CCCC1 [Cediranib (AZD2171)] | 4.41% and 2.97% | 11.7 | 55.1 | 48.3 | 2.27 | 1.47 | 9.24 | 21.7 |
